Hits are enriched below; roughly 0.62% of the tested compounds scored in any of these assays.
BCR signal inh: chronic active BCR signaling inhibition | AID 493014 | ABC-DLBCL IkBa-CBG/CBR reporter, luminescence ratio, 4 h | Potency, µM (series often up to 46.1 µM), for the others: at the top dose activity change, negative = inhibition, actives largely listed as inhibitors | 0.05% of 340,000 active; active = well fitted inhibition curve with a large enough effect in the signal ratio, with a control signal flat, not every such curve was filed as active; inconclusive = small, poorly fitted or top-dose-only effect, or effect the other way, or a change in a side signal; the % refers to the signal ratio;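 also: plate controls were basal doxycycline-induced cells for no effect and cells given 10 µM MG132 for full effect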
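TMD8 human ABC-DLBCL cells with doxycycline-inducible IκBα–green luciferase fusion and unfused red luciferase, in 0.5% FBS medium; compounds up to 46 uM, 4 h at 37C. Green/red luminescence ratio, filter-overlap corrected, fitted to concentration-response curves.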
gsp agonist: activates gsp, the McCune-Albright syndrome mutation | gsp mutant cells, cAMP HTRF, 30 min | Potency, µM (top dose mostly 76.9 µM), inactives show top-dose activation (cAMP increase), usual class: activators | 0.13% of 340,000 active; active = well fitted activation curve with a large enough effect; inconclusive = small, poorly fitted or top-dose-only effect, or another doubt; inactive = no such curve, though single readings can be large or run the other way; cell line not stated here;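 also: phosphodiesterase inhibitor Ro 20-1724 added with compounds to block cAMP breakdown; nearly all actives have a fitted effect of over 60% in size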
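Cells in DMEM/10% FBS with G418 were pretreated with compounds in DMSO plus […] (300 uM stock) for 30 min at 37C. cAMP was measured by HTRF (cAMP-d2 plus anti-cAMP antibody-K) after 30 min at room temperature.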
MBNL1 CUG block: MBNL1-poly(CUG) RNA binding inhibition; Q9NR56; TR-FRET MBNL1-His/biotin-(CUG)12 binding, 665/545 ratio; Potency, µM (highest dose often 57.5 µM), without a hit: at the highest dose activity change, negative = inhibition, usual class: inhibitors; 0.036% of 280,000 active; AID 2675; active = well fitted inhibition curve with a large enough effect in the signal ratio, with a control signal flat, not every such curve was filed as active; inconclusive = small, poorly fitted or top-dose-only effect, or effect the other way, or a change in a side signal; inactive = no such curve, though single readings can be large or run the other way; the % refers to the signal ratio; also: % is scaled to controls: 0 for no effect and ±100 for the full control effect
Target sequence (Q9NR56 whole entry, looked up): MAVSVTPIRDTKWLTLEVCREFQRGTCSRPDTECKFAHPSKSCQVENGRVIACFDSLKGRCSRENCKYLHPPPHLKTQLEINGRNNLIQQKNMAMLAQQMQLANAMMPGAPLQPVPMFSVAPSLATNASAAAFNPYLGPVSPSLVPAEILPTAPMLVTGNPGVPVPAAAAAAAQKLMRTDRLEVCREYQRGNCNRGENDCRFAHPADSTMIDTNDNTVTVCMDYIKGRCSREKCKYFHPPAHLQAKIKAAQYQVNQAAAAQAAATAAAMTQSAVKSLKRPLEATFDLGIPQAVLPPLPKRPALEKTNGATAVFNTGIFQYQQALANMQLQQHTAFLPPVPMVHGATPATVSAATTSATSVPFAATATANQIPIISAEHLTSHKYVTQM
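Compound titration spanned 92 nM–58 uM against the MBNL1-His/biotin-(CUG)12 complex. After 60 min at room temperature with 5 nM streptavidin-XL665 and 0.055 ng/ul terbium anti-His, ratiometric 665/545 nm emission (Ex 340 nm) normalized to controls.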
ASM inhibitor: human S-ASM enzyme inhibition; P17405; placental ASM, HMU-PC fluorogenic substrate, 60 min; Potency, µM (highest dose often 57.5 µM), without a hit: at the top dose activity change, negative = inhibition, hits mostly inhibitors; 0.006% of 340,000 active; AID 504937; active = well fitted inhibition curve with a large enough effect; inconclusive = small, poorly fitted or top-dose-only effect; inactive = no such curve, though single readings can be large or run the other way
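Fluorescence read-out (Ex 386 nm, Em 447 nm) after stopping the reaction at pH 10. Enzyme: ASM from human placenta; substrate HMU-PC0, 9 uM final; 60 min, 37 °C. Compound preincubation 10 min, ambient temperature.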
gsp antag: antagonists of gsp mutant (McCune-Albright syndrome); Potency, µM (doses to about 76.9 µM), for inactives: at the top dose activity change, negative = inhibition, usual class: inhibitors; 0.4% of 340,000 active; AID 624288; gsp-mutant cells, cAMP HTRF, 30 min; calls by dose curve; cell line not stated here;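 also: intracellular cAMP measured with PDE inhibitor Ro 20-1724 present during compound exposure; % is scaled to controls: 0 for no effect and ±100 for the full control effect; nearly all actives have a fitted effect of over 65% in size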
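Cells, 2000/well, grown 16–24 h in DMEM 10% FBS with 0.5 mg/ml G418, then compounds plus […] (300 uM addition stock), 30 min at 37C. cAMP read by HTRF (cAMP-d2 and anti-cAMP antibody-K in lysis buffer) after 30 min RT.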
Active calls of the source: *; i = inactive; ? = inconclusive; nt = no result given; [ ] = another dose, or the depositor's remark. Potency is read from the fitted curve at half-maximal effect.

SMILES	BCR signal inh	gsp agonist	MBNL1 CUG block	ASM inhibitor	gsp antag
Cc1ccnc(NS(=O)(=O)c2ccc(NC(=O)Cc3ccccc3)cc2)n1	-0.3%	-1.7%	nt	4.9%	2.5%
Cc1ccc(-c2nnc3ccc(SCC(=O)Nc4cc(C)on4)nn23)cc1	?	-1.0%	20.1%	1.8%	1.4%
Cc1ccc(CC(=O)Nc2ccc(S(=O)(=O)Nc3nccc(C)n3)cc2)cc1	-2.2%	-15.4%	-6.6%	7.1%	8.91µM*
Cc1sc2ncnc(N3CCC(C(=O)NNC(=O)COc4ccccc4Cl)CC3)c2c1C	?	-3.9%	nt	nt	?
Cc1cc(NC(=O)CSc2ccc3nnc(-c4cccs4)n3n2)no1	-19.2%	11.2µM*	14.6%	1.4%	13.3%
COC(=O)c1ccc(C2/C(=C(\O)c3ccc4c(c3)OCCO4)C(=O)C(=O)N2c2nnc(C)s2)cc1 (stereo not given)	-1.1%	?	?	-2.4%	3.4%
COc1ccc(C)cc1NC(=O)c1ccccc1NS(=O)(=O)c1ccc(Cl)s1	?	8.3%	5.5%	-2.6%	35.5µM*
COc1ccc(CCNC(=O)Cn2c(=O)n(-c3cc(F)ccc3F)c(=O)c3sccc32)cc1OC	-8.1%	-27.9%	-5.4%	1.0%	31.6µM*
CCN1CCN(S(=O)(=O)c2ccc(OC)c(NC(=O)c3ccccc3)c2)CC1	1.8%	-4.6%	-0.2%	-1.4%	-1.8%
Cc1cc(Br)ccc1NC(=O)CN(C)C(=O)C1CCN(c2ncnc3sc(C)c(C)c23)CC1	nt	1.0%	nt	nt	31.6µM*
CC(C)(C)OC(=O)C[C@H]1C/C=C\C[C@H](CC(=O)NCCO)C(=O)N[C@@H](c2ccccc2)COC1=O	0.6%	-13.5%	nt	-3.0%	9.5%
CC(C(=O)N1CCN(Cc2ccc3c(c2)OCO3)CC1)c1ccc([N+](=O)[O-])cc1 (stereo not given)	-2.1%	-2.5%[15.4 µM]	?	-0.3%	11.2µM*
COCCn1c(CN2CCN(C(=O)c3ccco3)CC2)nc2c1c(=O)n(C)c(=O)n2C	5.7%	17.8µM*	-5.7%	2.1%	-5.2%
CCC(C(=O)NCCc1ccc(C)cc1)n1nc(C)c2c(C)n(-c3ccccc3)nc2c1=O (stereo not given)	0.3%	?	-3.9%	3.1%	50.1µM*
O=C(CN1C(=O)CC(c2ccco2)Sc2ccccc21)NC1CCCCC1 (stereo not given)	?	7.6%	-4.4%	-1.9%	50.1µM*
Cn1c(SCC(=O)Nc2nccs2)nnc1-c1ccc(S(=O)(=O)N2CCCC2)cc1	4.9%	15.8%	-12.2%	-0.1%	-25.1%
CN1C(=O)C2(OCC(COc3ccc(Cl)cc3)O2)c2ccccc21 (stereo not given)	?	4.4%	-1.8%	-3.9%	35.5µM*
Cc1ccc(-n2c(=O)c3c(C)c(C(=O)N(C)C)sc3n(CC(=O)N(C)c3ccccc3)c2=O)cc1C	-5.3%	nt	nt	nt	nt
CSCCC(NS(=O)(=O)c1ccc2c(c1)oc(=O)n2C)C(=O)N1CCN(c2cc(Cl)ccc2C)CC1 (stereo not given)	0.3%	nt	nt	nt	nt
O=C(Nc1cccc(Cl)c1)C1CCCN(C2=NS(=O)(=O)c3ccccc32)C1 (stereo not given)	0.0%	-10.4%[15.4 µM]	nt	-10.0%	-17.5%
O=C(CCc1nc(-c2ccccc2Cl)no1)Nc1cccnc1	2.9%	-1.2%[15.4 µM]	0.0%	-1.5%	15.4%
COC(=O)CCN(C)CCC(=O)OC	-2.1%	6.5%	1.6%	0.6%	50.1µM*
Cn1c(-n2cccc2)c(-c2c(-c3ccccc3)[nH]c3c2c(=O)[nH]c(=O)n3C)c(=O)[nH]c1=O	-2.3%	nt	nt	nt	nt
COc1ccc(NC(=O)c2ccc(-c3ccc([N+](=O)[O-])cc3)o2)cc1OC	1.9%	7.8%	?	-14.3%	35.5µM*
COC(=O)C[C@@H]1C[C@H]2c3cc(NC(=O)Nc4ccccc4F)ccc3O[C@H]2[C@H](CO)O1	nt	-8.0%	nt	nt	nt
SMILES	BCR signal inh	gsp agonist	MBNL1 CUG block	ASM inhibitor	gsp antag
C=CCOc1ccc(C(=O)c2ccccc2)c(OCC(=O)NC2(C#N)CCCC2)c1	?	11.1%[15.4 µM]	0.8%	-4.4%	-30.1%
O=C(NC(Nc1nc2ccc([N+](=O)[O-])cc2s1)(C(F)(F)F)C(F)(F)F)c1ccccc1Cl	?	-1.1%	11.7%	-9.7%	25.1µM*
CC(=O)Nc1ccc(N=C(C2=C(O)c3ccccc3C2=O)c2ccccc2)cc1	?	-28.8%	?	-28.2%	35.5µM*
O=[N+]([O-])c1ccc(-c2nc3ccc([N+](=O)[O-])cc3[nH]2)cc1	-3.5%	?	?	-7.8%	?
CC(=O)c1c(C)[nH]c(C(=O)COC(=O)CNS(=O)(=O)c2ccccc2)c1C	0.0%	-7.3%	10.5%	-0.9%	-20.7%
Cc1cccc(NC(=O)C(=O)NCC2CCCN2S(=O)(=O)c2ccccc2)c1 (stereo not given)	?	-4.7%[15.4 µM]	nt	-2.2%	-1.2%
COC(=O)c1ccc(OC(=O)C2CSC3(C)CCC(=O)N23)cc1 (stereo not given)	0.2%	14.1%[15.4 µM]	nt	0.9%	10.4%
CC(=O)N1c2ccc(S(=O)(=O)N3CCC(C(=O)NCCc4ccc(Cl)cc4)CC3)cc2CC1C (stereo not given)	-5.2%	?	-4.1%	-6.9%	35.5µM*
N#Cc1cc2c(=O)n3ccccc3nc2n(CCCN2CCOCC2)c1=O	7.3%	35.5µM*	?	i	21.3%
Cc1ccccc1-n1c(SCC(=O)Nc2c(C)cccc2C)nc(O)cc1=O	12.6%	14.1%[15.4 µM]	-4.2%	-0.9%	-33.3%
CCOC(=O)N1CCN(C(=O)CSCC(=O)Nc2nc(-c3ccc(-c4ccccc4)cc3)cs2)CC1	?	-58.9%	?	-12.3%	25.1µM*
CCn1c(SCC(=O)Nc2nccs2)nnc1-c1ccc(S(=O)(=O)N2CCCCCC2)cc1	?	19.8%	-5.6%	2.6%	39.8µM*
COc1ccc(C(=O)NCC(=O)N=Nc2c(O)n(Cc3ccccc3)c3ccccc23)cc1OC	?	10.0%[15.4 µM]	?	-14.6%	11.2µM*
Cc1ccc(C(=O)N/N=C\c2ccc([N+](=O)[O-])o2)cn1	?	8.91µM*	nt	-5.3%	-5.3%
COc1cc2[nH]c(=S)nc(NCCc3ccc(C)cc3)c2cc1OC	-3.8%	16.0%	20.4%	-26.2%	-0.7%
COc1cccc2cc(C(=O)C3=C(O)C(=O)N(Cc4ccco4)C3c3cccnc3)oc12 (stereo not given)	?	10µM*	64.0%	-3.5%	-2.0%
Cc1cc(N2C(=O)C(O)=C(C(=O)c3cc4ccccc4o3)C2c2cccc(Br)c2)no1 (stereo not given)	11.9%	6.31µM*	117.7%	22.9%	2.3%
O=C(O)Cn1nnc(-c2ccc(OCc3cccc(C(F)(F)F)c3)cc2)n1	14.6%	nt	nt	nt	nt
COc1ccc(OC)c(CCNC(=O)c2ccc3c(c2)N(Cc2ccc(F)cc2)CCS3)c1	14.7%	1.1%	63.7%	218.7%	?
O=C1C(=O)N(CCN2CCOCC2)C(c2cccc(Cl)c2)/C1=C(\O)c1ccc2c(c1)OCCO2 (stereo not given)	6.7%	?	40.1%	0.8%	-0.6%

Bioassay records (PubChem)
